Shown are actives, neighbours in structure and some others; about 12% of the full set was active somewhere.
JMJD2A Tudor: qHTS Assay for Inhibitors of JMJD2A-Tudor Domain. Lysine-specific demethylase 4A (Homo sapiens), O75164. AlphaScreen JMJD2A-Tudor / H3K4me3 peptide binding. Potency, µM (top dose mostly 114 µM), for inactives: top-dose activity change, negative = inhibition, most hits filed as inhibitors. 4.4% of 390,000 active. AID 504339, 2011; note: % is set by controls: 0 for no effect and ±100 for the full control effect; nearly all actives have a fitted effect of over 50% in size
Target sequence (O75164 whole entry, looked up, the tested form may be a part): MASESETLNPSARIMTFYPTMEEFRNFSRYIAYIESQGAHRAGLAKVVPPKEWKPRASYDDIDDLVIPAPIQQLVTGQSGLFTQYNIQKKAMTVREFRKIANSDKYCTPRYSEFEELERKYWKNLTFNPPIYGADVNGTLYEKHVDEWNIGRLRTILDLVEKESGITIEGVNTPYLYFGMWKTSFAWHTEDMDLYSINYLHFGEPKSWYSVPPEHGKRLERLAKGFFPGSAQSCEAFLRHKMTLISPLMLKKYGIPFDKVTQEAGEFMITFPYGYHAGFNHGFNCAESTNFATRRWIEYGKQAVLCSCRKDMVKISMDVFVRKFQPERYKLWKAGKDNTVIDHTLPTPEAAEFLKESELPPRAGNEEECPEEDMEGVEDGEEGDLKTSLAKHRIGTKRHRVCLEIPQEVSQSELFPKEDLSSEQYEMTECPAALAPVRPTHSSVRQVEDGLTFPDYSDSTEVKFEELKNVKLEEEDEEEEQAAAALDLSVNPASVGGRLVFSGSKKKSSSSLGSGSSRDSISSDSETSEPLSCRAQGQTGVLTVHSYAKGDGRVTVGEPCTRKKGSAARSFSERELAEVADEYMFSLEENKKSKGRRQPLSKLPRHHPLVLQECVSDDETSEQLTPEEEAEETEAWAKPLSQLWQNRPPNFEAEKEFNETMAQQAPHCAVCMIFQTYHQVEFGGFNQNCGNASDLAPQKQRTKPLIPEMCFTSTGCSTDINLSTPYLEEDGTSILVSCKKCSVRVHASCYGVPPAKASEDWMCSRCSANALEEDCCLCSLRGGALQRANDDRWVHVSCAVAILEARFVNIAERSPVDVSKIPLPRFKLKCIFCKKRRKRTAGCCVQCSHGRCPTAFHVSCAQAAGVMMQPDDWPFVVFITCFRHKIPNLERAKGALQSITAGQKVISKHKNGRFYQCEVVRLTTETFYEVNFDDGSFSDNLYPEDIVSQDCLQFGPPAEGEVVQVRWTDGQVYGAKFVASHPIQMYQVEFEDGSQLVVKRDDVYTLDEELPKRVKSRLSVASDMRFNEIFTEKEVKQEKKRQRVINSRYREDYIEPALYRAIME
Sfp inh: qHTS Assay for Inhibitors of Bacillus subtilis Sfp phosphopantetheinyl transferase (PPTase). Biochemical Sfp PPTase activity, qHTS. Potency, µM, for inactives: largest response in the series, negative = inhibition, hits mostly inhibitors. 3.5% of 310,000 active;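 note: the enzyme is Sfp with the accession as filed and its product quenches rhodamine fluorescence; 0% = enzyme reaction without inhibitor and -100% = no enzyme wells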
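Sfp 15 nM + cpd, 15 min RT; start w/ rhodamine-CoA 5 uM, BHQ-2-YbbR 12.5 uM (final); 50 mM Hepes pH 7.6, 10 mM MgCl2, 0.01% NP-40, 0.01% BSA; read 525/598 nm at 0 and 30 min.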
G9a block: qHTS Assay for Inhibitors of Histone Lysine Methyltransferase G9a | Histone-lysine N-methyltransferase EHMT2 (Homo sapiens), Q96KQ7 | G9a H3K9 monomethylation, AlphaScreen, 2 h | Potency, µM (top dose mostly 102 µM), without a hit: at the highest dose activity, negative = inhibition, usual class: inhibitors | 8.8% of 350,000 active; note: % is set by controls: 0 for no effect and ±100 for the full control effect; nearly all actives have a fitted effect of over 75% in size
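Methyltransferase reactions run at room temperature for 2 h (20 nM enzyme, 500 nM biotin-H3K9 peptide, 20 uM SAM) after a 15 min compound preincubation; product detected by AlphaScreen beads and anti-H3K9me1 antibody.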
L3MBTL1 block: qHTS Assay for the Inhibitors of L3MBTL1. Lethal(3)malignant brain tumor-like protein 1 (Homo sapiens), Q9Y468. 0.66% of 230,000 active. Potency, µM (top dose mostly 57.1 µM), for inactives: at the highest dose activity, negative = inhibition, most hits filed as inhibitors. AID 485360, 2010. AlphaScreen L3MBTL1–H3K9me1 peptide binding; note: % is set by controls: 0 for no effect and ±100 for the full control effect; nearly all actives have a fitted effect of over 60% in size
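Displacement of a biotinylated histone H3(1-15) peptide monomethylated at Lys9 (75 nM) from L3MBTL1 (50 nM) was measured by AlphaScreen after a 30 min room-temperature compound incubation; cefsulodin titration served as intraplate control.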
HP1b chromo inh: HTS for Inhibitors of HP1-beta Chromodomain Interactions with Methylated Histone Tails | Chromobox protein homolog 1 (Homo sapiens), P83916 | AlphaScreen HP1-beta / biotin-H3K9me3 peptide binding | Potency, µM (highest dose often 114 µM), inactives show top-dose activity change, negative = inhibition, usual class: inhibitors | 0.56% of 390,000 active | AID 540317, 2011; note: nearly all actives have a fitted effect of over 70% in size
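HP1-beta protein (50 nM final) preincubated 30 min at room temperature with biotinylated H3(1-18)K9me3 peptide (50 nM) in PBS pH 7.4, 0.01% Tween-20, then compound added for 30 min. AlphaScreen streptavidin donor/nickel chelate acceptor beads (10 ug/mL final), 30 min dark, luminescence read.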
BAZ2B block: qHTS Assay for Inhibitors of BAZ2B. Bromodomain adjacent to zinc finger domain protein 2B (Homo sapiens), Q9UIF8. AlphaScreen BAZ2B-H3K14Ac peptide displacement. Potency, µM (titrated, usually from 114 µM), for the others: at the top dose activity change, negative = inhibition, usual class: inhibitors. 4.4% of 360,000 active. AID 504333, 2011; note: % is set by controls: 0 for no effect and ±100 for the full control effect; nearly all actives have a fitted effect of over 60% in size
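AlphaScreen luminescence quantifies BAZ2B engagement of H3K14Ac peptide; the protein and biotinylated peptide are both at 50 nM final, buffer PBS pH 7.4 with 0.01% Tween-20, all steps at room temperature.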
Starred values were filed as active, the others as inactive; [ ] = dose if it differs, or a comment. Calls come from the whole dose curve; as a rule, active = well fitted curve in the direction sought with a large enough effect; inconclusive = small, poorly fitted or top-dose-only effect, or another doubt; inactive = no such curve, though single readings can be large; an effect the other way counts as inactive or inconclusive. Potency is the fitted concentration of half-maximal effect.

CCOC(=O)c1ccccc1NC(=O)c1ccc2nccnc2c1 was read as JMJD2A Tudor 50.1µM*, Sfp inh -3.0%, G9a block -27.1%, L3MBTL1 block inconclusive and HP1b chromo inh -10.7%.
COc1ccccc1NC(=O)NNC(=O)CCc1ccccc1 was read as JMJD2A Tudor -6.9%, Sfp inh 6.8%, G9a block 13.1%, HP1b chromo inh 31.1% and BAZ2B block -1.7%.
Cc1c(C=NNc2ccccc2)[nH]c(=O)[nH]c1=O was read as JMJD2A Tudor 0.0% and HP1b chromo inh 41.7%.
Screening O=C(C=P(c1ccccc1)(c1ccccc1)c1ccccc1)c1ccccc1-c1ccccc1C(=O)C=P(c1ccccc1)(c1ccccc1)c1ccccc1 returned JMJD2A Tudor 44.7µM* and HP1b chromo inh inconclusive.
Screening COc1cccc(NC(=O)C2CCCN(S(=O)(=O)c3cn(C(C)C)cn3)C2)c1 (stereo not given) returned JMJD2A Tudor -13.2%, G9a block -10.0%[59 µM], HP1b chromo inh 25.6% and BAZ2B block -9.1%.
Screening CCOC(=O)c1sc2cc([N+](=O)[O-])cc(SCC(C)C)c2c1N returned JMJD2A Tudor 39.8µM*, Sfp inh -5.0%, G9a block -34.0%[59 µM], HP1b chromo inh inconclusive and BAZ2B block -8.9%.
For Cc1ccc(/C=C/C(=O)NCCc2c[nH]c3ccccc23)o1 the results were JMJD2A Tudor -32.3%, Sfp inh 28.2µM*, G9a block 44.7µM*, L3MBTL1 block -21.4% and HP1b chromo inh inconclusive.
`O=C(Nc1ccc(Cl)cc1F)C1CC(=O)N(Cc2ccco2)C1` (stereo not given) gave JMJD2A Tudor -13.1%, G9a block 56.2µM*, L3MBTL1 block 0.9%, HP1b chromo inh 22.1% and BAZ2B block 7.4%.
Screening CCCCOC(=O)c1ccc(NC(=O)Cc2coc3ccc(C(C)C)cc23)cc1 returned JMJD2A Tudor 6.9%, G9a block 1.8%[59 µM], HP1b chromo inh 56.0% and BAZ2B block -14.1%.
For COc1ccc(C2CC(=O)c3cc(-c4nc(-c5ccc(C)cc5)cs4)c(=O)[nH]c3C2)cc1 (stereo not given) the results were JMJD2A Tudor 0.7%, G9a block 1.78µM*, HP1b chromo inh 44.3% and BAZ2B block inconclusive.
`CCC1(C)CC2(CCCN(CCC(=O)c3ccccc3)C2)CCO1` (stereo not given) gave JMJD2A Tudor -8.9%, Sfp inh 5.1%, G9a block 50.1µM*, L3MBTL1 block -16.1%, HP1b chromo inh 30.7% and BAZ2B block 0.9%.
O=C(CSc1nnc2ccc(-c3ccco3)nn12)Nc1ccccc1F was read as JMJD2A Tudor -17.6%, G9a block 14.1µM*, L3MBTL1 block -0.7%, HP1b chromo inh 72.9% and BAZ2B block inconclusive.
Screening Cc1ccc2c(c1)c(C)cc(=O)n2CCC(=O)O returned JMJD2A Tudor 89.1µM*, Sfp inh 20.1%, G9a block inconclusive, L3MBTL1 block inconclusive, HP1b chromo inh -16.4% and BAZ2B block 50.1µM*.
`CCN(CC)CCNC(=O)c1ccc(NC(=O)c2cn(-c3ccc(F)cc3)nc2-c2cccc(OC)c2)cc1` gave JMJD2A Tudor -34.6%, Sfp inh 50.1µM*, G9a block -16.8%, HP1b chromo inh 0.7% and BAZ2B block inconclusive.
Screening COCCCNCCOc1ccc(C(C)(C)c2ccccc2)cc1 returned JMJD2A Tudor 17.8µM*, Sfp inh -14.7%, G9a block 20µM*, L3MBTL1 block 8.7%, HP1b chromo inh 8.9% and BAZ2B block inconclusive.
CN(C)c1ccc(CNC(=O)C2CCN(S(=O)(=O)c3cn(C)cn3)CC2)cc1 was read as JMJD2A Tudor -8.3%, G9a block -30.0%[12.7 µM], HP1b chromo inh 5.6% and BAZ2B block -35.0%.
Screening C=CCn1c(-c2ccc(=O)n(Cc3ccccc3)c2)n[nH]c1=S returned Sfp inh -3.4%, G9a block 17.8µM*, L3MBTL1 block 4.9% and BAZ2B block -23.2%.
`C=CCn1c(NCc2ccco2)nc2ccccc21` gave JMJD2A Tudor -4.3%, Sfp inh 23.4%, G9a block -3.8%[59 µM], L3MBTL1 block 2.5%, HP1b chromo inh 38.2% and BAZ2B block -30.4%.
For COc1cc(/C=C/C(=O)c2ccccc2O)cc(OC)c1OC the results were JMJD2A Tudor 50.1µM*, Sfp inh -13.5%, G9a block 44.7µM*, L3MBTL1 block -6.9%, HP1b chromo inh -31.6% and BAZ2B block 56.2µM*.
`O=C(COC(=O)c1ccc(Br)c(S(=O)(=O)N2CCOCC2)c1)NCCc1ccccc1` gave JMJD2A Tudor -2.1%, L3MBTL1 block -0.9% and HP1b chromo inh 16.4%.
`O=C1c2ccccc2C(=O)N1CSc1nnc(Nc2ccccc2)s1` gave JMJD2A Tudor 0.0%[11.4 µM], Sfp inh 1.8%, G9a block inconclusive, L3MBTL1 block -4.4%[11.4 µM], HP1b chromo inh 44.2% and BAZ2B block -24.0%.
For O=C(CN1c2ccccc2Sc2ccccc21)N/N=C/c1ccccc1 the results were JMJD2A Tudor -21.9%, Sfp inh 16.5%, G9a block -23.2%[59 µM], L3MBTL1 block -18.3%, HP1b chromo inh 22.8% and BAZ2B block inconclusive.
CC(C)=NNC(=O)c1c(O)c2ccccc2[nH]c1=O was read as JMJD2A Tudor 5.4%, Sfp inh -6.0%, L3MBTL1 block -1.4%, HP1b chromo inh 40.6% and BAZ2B block -14.3%.
For N#CC1=C(N)N(c2ccccc2)C(c2ccco2)C1(C#N)C#N (stereo not given) the results were JMJD2A Tudor inconclusive, Sfp inh 9.1%, G9a block 15.8%[12.7 µM], L3MBTL1 block -11.1%, HP1b chromo inh -22.5% and BAZ2B block inconclusive.
CC(=O)Nc1nc2ccccc2n1CCN1CCOCC1 was read as JMJD2A Tudor 4.47µM*, Sfp inh -22.1%, G9a block inconclusive, L3MBTL1 block 48.2%, HP1b chromo inh -12.7% and BAZ2B block -36.9%.
Screening CC(=O)c1ccc(-n2c(-c3cc(-c4ccco4)[nH]n3)n[nH]c2=S)cc1 returned JMJD2A Tudor inconclusive, Sfp inh 50.1µM*, G9a block inconclusive, HP1b chromo inh -10.6% and BAZ2B block inconclusive.

Bioassay records deposited in PubChem BioAssay by National Center for Advancing Translational Sciences (NCATS).
